Source: PubChem BioAssay (Tox21)
Results filed as inconclusive are left out. The source made the active and inactive calls. Unless noted, calls follow the shape of the dose curve; as a rule, active = well fitted curve in the direction sought with a large enough effect in the repeat runs; inconclusive = weak or mixed curves; inactive = no such curve, though single readings can be large; an effect the other way counts as inactive or inconclusive.

Tests used:
[1] = qHTS assay to identify small molecule agonists of the peroxisome proliferator-activated receptor delta (PPARd) signaling pathway - cell viability counter screen (AID 743211); also: nearly all actives have a fitted effect of over 55% in size
Outline: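 Tox21 library compounds, delivered in DMSO, were incubated 17 h with PPARd-bla HEK293H cells; cytotoxicity was taken from CellTiter-Glo luminescence read 30 min after reagent addition.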

[2] = biological target: Peroxisome proliferator-activated receptor delta (Homo sapiens) (UniProt Q03181); experiment: qHTS assay to identify small molecule agonists of the peroxisome proliferator-activated receptor delta (PPARd) signaling pathway (AID 743212; calls by dose curve)
Outline: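 Read-out: beta-lactamase FRET fluorescence after 2 h room-temperature incubation with LiveBLAzer B/G substrate. Cells were HEK293H carrying a UAS-bla reporter for PPARd, treated at 37 C with DMSO-dissolved compounds.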

[3] = qHTS assay to identify small molecule antagonists of the peroxisome proliferator-activated receptor delta (PPARd) signaling pathway - cell viability counter screen (AID 743213); also: nearly all actives have a fitted effect of over 50% in size
Outline: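 HEK293H PPARd UAS-bla cells, 5 h pre-incubation, compound + L165041 300 nM final, 17 h 37 C; B/G FRET substrate 2 h RT; then CellTiter-Glo 30 min RT, luminescence.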

[4] = biological target: Peroxisome proliferator-activated receptor delta (Homo sapiens) (UniProt Q03181); experiment: qHTS assay to identify small molecule antagonists of the peroxisome proliferator-activated receptor delta (PPARd) signaling pathway (AID 743215; active = well fitted inhibition curve with a large enough effect in the signal ratio in the repeat runs, not every such curve was filed as active; the % refers to the signal ratio;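 also: cells stimulated with agonist L165041 at 300 nM final during compound exposure; series mostly up to about 62 µM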)
Outline: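 Cells: HEK293H with a UAS-driven beta-lactamase reporter responsive to PPARd. Compounds were co-added with L165041 (300 nM, final) and incubated 17 h at 37 C before a 2 h room-temperature FRET substrate step and fluorescence reading.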

[5] = qHTS assay to identify small molecule agonists of the farnesoid-X-receptor (FXR) signaling pathway - cell viability counter screen (AID 743218); also: nearly all actives have a fitted effect of over 45% in size
Outline: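 Cells were seeded, left 5 h at 37 C and 5% CO2, then dosed with compound in DMSO for 16 h. After the beta-lactamase FRET read, CellTiter-Glo was added and luminescence measured 30 min later.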

[6] = qHTS assay to identify small molecule antagonists of the farnesoid-X-receptor (FXR) signaling pathway - cell viability counter screen (AID 743221; active = well fitted cell-killing curve with a large enough effect in the repeat runs, not every such curve was filed as active; also: nearly all actives have a fitted effect of over 50% in size)
Outline: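 Cytotoxicity is taken from ATP luminescence (CellTiter-Glo, 30 min, room temperature) in FXR-bla HEK 293T cells previously incubated 16 h at 37 C with compound and chenodeoxycholic acid at 50 uM final.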

[7] = biological target: Vitamin D3 receptor (Homo sapiens) (UniProt P11473); experiment: qHTS assay to identify small molecule agonists of the vitamin D receptor (VDR) signaling pathway (AID 743222; calls by dose curve)
Outline: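 Cells carrying a VDR-driven beta-lactamase reporter are seeded at 2,000 per well and rested 4 h. Compounds in DMSO are added for 16 h at 37C, and FRET substrate fluorescence is measured after 2 h at room temperature.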

[8] = biological target: Vitamin D3 receptor (Homo sapiens) (UniProt P11473); experiment: qHTS assay to identify small molecule antagonists of the vitamin D receptor (VDR) signaling pathway (AID 743223; active = well fitted inhibition curve with a large enough effect in the signal ratio in the repeat runs, not every such curve was filed as active; the % refers to the signal ratio)
Outline: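 Quantitative HTS in VDR-bla reporter cells stimulated with 1alpha,25-dihydroxyvitamin D3, 3 nM final. Compound exposure 16 h, 37C, 5% CO2. Read-out: beta-lactamase FRET substrate fluorescence, 2 h RT.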

[9] = qHTS assay to identify small molecule agonists of the vitamin D receptor (VDR) signaling pathway - cell viability counter screen (AID 743224); also: series mostly up to about 63 µM; nearly all actives have a fitted effect of over 50% in size
Outline: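 Cells: VDR-bla, 2,000/well, settled 4 h. Treatment: compounds in DMSO, 16 h, 37C/5% CO2. Readout: CellTiter-Glo luminescence after 30 min RT.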

[10] = qHTS assay to identify small molecule antagonists of the vitamin D receptor (VDR) signaling pathway - cell viability counter screen (AID 743225); also: nearly all actives have a fitted effect of over 50% in size
Outline: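 Same-well multiplex: following 16 h treatment of HEK 293T cells carrying a UAS-driven beta-lactamase reporter with compound and agonist (3 nM final), and a 2 h FRET substrate step, CellTiter-Glo was added and luminescence read after 30 min.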

[11] = qHTS assay to identify small molecule agonists of the NFkB signaling pathway - cell viability counter screen (AID 1159515; calls by dose curve; also: series mostly up to about 61 µM; nearly all actives have a fitted effect of over 55% in size)
Outline: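 Cells are seeded (2,000 NFkB-bla ME-180 per well), rested overnight, and dosed with DMSO-dissolved compounds for 5 hr at 37 C. Viability is then read by CellTiter-Glo luminescence after 30 min at room temperature.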

[12] = qHTS assay to identify small molecule agonists of the endoplasmic reticulum stress response signaling pathway (AID 1159516; active = well fitted activation curve with a large enough effect in the signal ratio in the repeat runs, not every such curve was filed as active; the % refers to the signal ratio)
Outline: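 Cells are seeded at 1,500 per well and incubated overnight. Compounds in DMSO are added for 5 hr at 37 C, then beta-lactamase FRET substrate for 2 hr at room temperature, and fluorescence at 460 and 530 nm is measured.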

[13] = qHTS assay to identify small molecule agonists of the endoplasmic reticulum stress response signaling pathway - cell viability counter screen (AID 1159517; calls by dose curve)
Outline: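 Steps: seed 1,500 ESRE-bla HeLa cells per well; incubate overnight at 37 C, 5% CO2; add compounds in DMSO for 5 hr; run FRET substrate 2 hr RT; add CellTiter-Glo, wait 30 min, read luminescence.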

[14] = qHTS assay to identify small molecule antagonists of the retinoid-related orphan receptor gamma (ROR-gamma) signaling pathway - cell viability counter screen (AID 1159520); also: nearly all actives have a fitted effect of over 50% in size
Outline: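 Tet-on ROR gamma CHO cells were given compounds for 2 hr, then doxycycline hyclate at 1 uM final, and incubated 16 hr at 37 C. Viability was measured as ATP content by CellTiter-Glo luminescence.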

[15] = biological target: Nuclear receptor ROR-gamma (Homo sapiens) (UniProt P51449); experiment: qHTS assay to identify small molecule antagonists of the retinoid-related orphan receptor gamma (ROR-gamma) signaling pathway (AID 1159521)
Outline: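 Inducible-expression reporter assay: doxycycline (1 uM final) switched on RORγ in CHO cells bearing a ROR response element-luciferase construct, with test compounds present from 2 h beforehand. Decreased luminescence after 16 h defined antagonist activity.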

[16] = qHTS assay to identify small molecule agonists of the AP-1 signaling pathway - cell viability counter screen (AID 1159525; calls by dose curve; also: nearly all actives have a fitted effect of over 55% in size)
Outline: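 Same-well cytotoxicity counter screen of the Tox21 10K library in ME-180 cells. The readout is ATP-dependent luminescence after 5 h compound treatment. Data are normalised to DMSO and tetra n-octyl ammonium bromide controls.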

[17] = qHTS assay to identify small molecule agonists of the AP-1 signaling pathway (AID 1159526; calls by dose curve)
[18] = biological target: Retinoic acid receptor RXR-alpha (Homo sapiens) (UniProt P19793); experiment: qHTS assay to identify small molecule agonists of the RXR signaling pathway (AID 1159527; calls by dose curve; also: nearly all actives have a fitted effect of over 35% in size)
Outline: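 Compounds in DMSO were added to RXR-alpha-UAS-bla HEK 293T cells kept in 2% charcoal-stripped serum, and incubated 16 hr at 37 C with 5% CO2. Reporter signal came from a 2 hr B/G FRET substrate step.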

[19] = qHTS assay to identify small molecule agonists of the RXR signaling pathway - cell viability counter screen (AID 1159529)
Outline: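 Counter screen: CellTiter-Glo luminescence. Cells: RXR-alpha-UAS-bla HEK 293T. Medium: 2% charcoal-stripped FBS. Treatment: 16 h, 37 C. Reagent incubation: 30 min, RT.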

[20] = biological target: Bile acid receptor (Homo sapiens) (UniProt Q96RI1); experiment: qHTS assay to identify small molecule antagonists of the farnesoid-X-receptor (FXR) signaling pathway (AID 743217; active = well fitted inhibition curve with a large enough effect in the signal ratio in the repeat runs, not every such curve was filed as active; the % refers to the signal ratio)
Outline: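 Cells carrying a UAS-driven beta-lactamase reporter (GeneBLAzer FXR-UAS-bla HEK 293T) were plated and rested 5 h at 37 °C. Compounds in DMSO were added alongside chenodeoxycholic acid agonist at 50 uM final and left 16 h at 37 °C before FRET substrate readout.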

Measured: Potency

Chain of Bile acid receptor (Homo sapiens) (Q96RI1 whole entry, looked up): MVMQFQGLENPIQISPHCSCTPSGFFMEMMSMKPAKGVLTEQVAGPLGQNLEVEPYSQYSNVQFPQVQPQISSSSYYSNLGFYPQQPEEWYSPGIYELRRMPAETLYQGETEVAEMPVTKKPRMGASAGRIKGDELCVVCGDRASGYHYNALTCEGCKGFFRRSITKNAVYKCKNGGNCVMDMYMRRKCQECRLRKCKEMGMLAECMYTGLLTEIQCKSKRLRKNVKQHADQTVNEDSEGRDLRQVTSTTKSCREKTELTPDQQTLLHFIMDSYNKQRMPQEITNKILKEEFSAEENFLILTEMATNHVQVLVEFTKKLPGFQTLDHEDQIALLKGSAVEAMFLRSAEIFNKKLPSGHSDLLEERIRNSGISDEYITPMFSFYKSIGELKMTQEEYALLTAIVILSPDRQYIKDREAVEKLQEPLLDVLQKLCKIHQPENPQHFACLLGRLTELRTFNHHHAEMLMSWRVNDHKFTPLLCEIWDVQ
Chain of Peroxisome proliferator-activated receptor delta (Homo sapiens) (Q03181 whole entry, looked up): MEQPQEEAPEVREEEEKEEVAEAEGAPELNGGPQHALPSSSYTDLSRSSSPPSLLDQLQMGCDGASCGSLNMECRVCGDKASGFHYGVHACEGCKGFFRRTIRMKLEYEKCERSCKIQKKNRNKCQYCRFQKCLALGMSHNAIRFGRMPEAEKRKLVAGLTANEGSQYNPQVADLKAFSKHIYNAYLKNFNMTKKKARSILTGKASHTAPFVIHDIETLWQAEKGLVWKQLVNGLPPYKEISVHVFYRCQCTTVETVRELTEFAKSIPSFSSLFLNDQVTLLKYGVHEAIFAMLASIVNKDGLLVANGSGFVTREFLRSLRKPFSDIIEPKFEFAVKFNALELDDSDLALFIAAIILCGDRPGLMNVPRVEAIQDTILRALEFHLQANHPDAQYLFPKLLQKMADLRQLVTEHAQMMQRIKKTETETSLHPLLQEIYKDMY
Chain of Vitamin D3 receptor (Homo sapiens) (P11473 whole entry, looked up): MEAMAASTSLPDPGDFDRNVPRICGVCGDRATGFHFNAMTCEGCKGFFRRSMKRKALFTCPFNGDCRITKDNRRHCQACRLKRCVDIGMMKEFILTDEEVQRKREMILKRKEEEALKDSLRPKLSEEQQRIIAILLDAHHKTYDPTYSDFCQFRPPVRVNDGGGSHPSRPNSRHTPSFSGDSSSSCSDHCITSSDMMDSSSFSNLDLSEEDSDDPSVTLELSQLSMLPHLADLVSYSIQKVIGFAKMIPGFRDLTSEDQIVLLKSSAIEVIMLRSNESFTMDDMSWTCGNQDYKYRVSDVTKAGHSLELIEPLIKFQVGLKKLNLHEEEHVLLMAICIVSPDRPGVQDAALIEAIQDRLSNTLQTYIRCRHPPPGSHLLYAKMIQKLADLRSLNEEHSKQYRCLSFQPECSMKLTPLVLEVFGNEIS
Chain of Retinoic acid receptor RXR-alpha (Homo sapiens) (P19793 whole entry, looked up): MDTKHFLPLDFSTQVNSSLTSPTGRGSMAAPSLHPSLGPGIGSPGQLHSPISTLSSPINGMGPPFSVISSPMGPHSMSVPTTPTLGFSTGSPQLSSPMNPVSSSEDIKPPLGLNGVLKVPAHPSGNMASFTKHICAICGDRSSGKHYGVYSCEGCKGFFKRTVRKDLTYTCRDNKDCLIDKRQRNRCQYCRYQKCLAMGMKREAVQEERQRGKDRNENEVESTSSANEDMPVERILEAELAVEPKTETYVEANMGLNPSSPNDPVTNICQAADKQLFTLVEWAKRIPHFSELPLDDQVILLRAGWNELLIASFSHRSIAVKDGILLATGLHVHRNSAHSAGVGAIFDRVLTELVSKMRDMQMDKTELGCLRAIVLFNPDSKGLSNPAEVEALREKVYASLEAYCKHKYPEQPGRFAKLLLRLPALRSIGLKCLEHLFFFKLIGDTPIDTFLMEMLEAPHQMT

OCC(O)CS (stereo unspecified)
not listed: [20]
inactive: all other assays above

C=CC(C)(C)C
not listed: [20]
inactive: all other assays above

C1CCCNCC1
not listed: [7] | [8] | [20]
inactive: all other assays above

Nc1cccc(N)n1
not listed: [20]
inactive: all other assays above

Cc1ccc(C)c(S(=O)(=O)O)c1
not listed: [20]
inactive: all other assays above

N[C@@H](Cc1cc(I)c(Oc2ccc(O)c(I)c2)c(I)c1)C(=O)O
not listed: [20]
inactive: all other assays above

CN1Cc2c(N)cccc2C(c2ccccc2)C1 (stereo unspecified)
not listed: [7] | [8] | [20]
inactive: all other assays above

COc1c(Cl)ccc(Cl)c1C(=O)O
not listed: [20]
inactive: all other assays above

OCc1ccc(Cl)cc1Cl
inactive: all assays above

CCc1cccc(O)c1
inactive: all assays above

O=C(O)C1=NN(c2ccc(S(=O)(=O)O)cc2)C(=O)C1
not listed: [7] | [8] | [20]
inactive: all other assays above

CCCCCC(C)=O
not listed: [20]
inactive: all other assays above

CC(=O)OC(C)(C)C1CC=C(C)CC1 (stereo unspecified)
not listed: [20]
inactive: all other assays above

O=C1OC(=O)c2c(Cl)c(Cl)c(Cl)c(Cl)c21
not listed: [7] | [8]
inactive: all other assays above

NC(=O)NC(N)=O
not listed: [7] | [8] | [20]
inactive: all other assays above

CCCCC(CC)COC(=O)c1ccc(C(=O)OCC(CC)CCCC)cc1 (stereo unspecified)
not listed: [7] | [8]
inactive: all other assays above
